Legend:
[1] = molecular target: PEG-3 (UniProt Q6IN02); experiment: Peg3 promoter luciferase inhibitors, potency, dose response, cell-based, HeLa, CREF/GAPDH counter-screen panel (AID 624167); settings: CREF/GAPDH counter-screens; HeLa PEG-Prom luciferase reporter, overnight, run 1, dose range 1, at 100 µM (top of the series) unless noted
[2] = molecular target: PEG-3 (UniProt Q6IN02); experiment: as above; settings: CREF/GAPDH counter-screens; HeLa PEG-Prom luciferase reporter, overnight, run 2, dose range 1, at 100 µM (top of the series) unless noted
[3] = tested on: Rat fibroblasts (CREF); experiment: as above; settings: CREF/GAPDH counter-screens; run 1, dose range 1, at 100 µM (top of the series)
[4] = tested on: Rat fibroblasts (CREF); experiment: as above; settings: CREF/GAPDH counter-screens; run 2, dose range 1, at 100 µM (top of the series)
[5] = molecular target: Tumor necrosis factor receptor superfamily member 10B (Homo sapiens) (UniProt O14763); experiment: caspase-8 TRAIL sensitization, hit retest, confirmation, cell-based, NB7+caspase-8, with/without TRAIL, luminescence panel (AID 651596); settings: NB7 neuroblastoma + caspase-8, TRAIL sensitization, luminescence viability, with TRAIL, mean of runs, at 10 µM, stronger effect = higher value
Chain of Tumor necrosis factor receptor superfamily member 10B (Homo sapiens) (O14763 whole entry, looked up): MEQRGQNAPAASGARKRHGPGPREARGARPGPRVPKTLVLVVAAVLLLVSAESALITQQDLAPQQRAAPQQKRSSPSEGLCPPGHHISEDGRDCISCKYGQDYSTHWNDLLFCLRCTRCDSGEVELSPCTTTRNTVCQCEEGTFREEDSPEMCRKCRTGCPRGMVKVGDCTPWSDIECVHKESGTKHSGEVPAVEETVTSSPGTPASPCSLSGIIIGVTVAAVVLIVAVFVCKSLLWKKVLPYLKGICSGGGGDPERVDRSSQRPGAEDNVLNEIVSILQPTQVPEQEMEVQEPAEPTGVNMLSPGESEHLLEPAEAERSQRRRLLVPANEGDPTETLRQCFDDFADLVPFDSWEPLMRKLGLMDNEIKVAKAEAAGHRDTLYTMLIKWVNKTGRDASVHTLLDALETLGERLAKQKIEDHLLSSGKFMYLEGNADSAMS

[6] = as above; settings: NB7 neuroblastoma + caspase-8, without TRAIL, luminescence viability, without TRAIL, mean of runs, at 10 µM

Chain of PEG-3 (Q6IN02 whole entry, looked up): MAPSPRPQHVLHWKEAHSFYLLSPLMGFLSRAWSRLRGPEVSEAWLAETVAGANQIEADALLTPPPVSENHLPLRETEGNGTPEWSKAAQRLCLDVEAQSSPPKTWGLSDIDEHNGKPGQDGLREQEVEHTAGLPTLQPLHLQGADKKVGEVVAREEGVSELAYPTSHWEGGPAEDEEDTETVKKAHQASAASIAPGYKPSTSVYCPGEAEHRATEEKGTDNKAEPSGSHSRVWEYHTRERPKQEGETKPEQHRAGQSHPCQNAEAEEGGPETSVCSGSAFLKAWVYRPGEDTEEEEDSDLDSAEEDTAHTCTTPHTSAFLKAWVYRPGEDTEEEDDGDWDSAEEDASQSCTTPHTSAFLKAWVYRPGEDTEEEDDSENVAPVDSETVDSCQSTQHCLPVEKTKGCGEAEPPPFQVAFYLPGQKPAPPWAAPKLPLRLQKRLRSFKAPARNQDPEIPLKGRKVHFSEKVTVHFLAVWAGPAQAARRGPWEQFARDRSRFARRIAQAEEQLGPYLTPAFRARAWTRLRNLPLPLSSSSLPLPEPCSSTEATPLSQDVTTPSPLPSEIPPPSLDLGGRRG

SMILES | inhibition [1] [%] | inhibition [2] [%] | inhibition [3] [%] | inhibition [4] [%] | activity [5] [%] | activity [6] [%]
CCCn1c(C)cc(C(=O)CN2C(=O)c3ccccc3S2(=O)=O)c1C | 97.5 | 98.9 | 91.2 | 92.1 | 60.1 | 62.3
OCC1OC(n2ccc3c(NO)ncnc32)C(O)C1O (centres undefined) | 99.4 | 101 | 95.4 | 94.6 | 98.8 | 99.1
Cc1ccc2nc(C)cc(Nc3ccc([N+](=O)[O-])cc3)c2c1 | 102 | 101 | 98.1 | 98.9 | – | –
C=CCn1c(C)cc(C(=O)CN2C(=O)c3ccccc3S2(=O)=O)c1C | 94.5 | 96.6 | 99.2 | 96.4 | 88.8 | 91.4
O=C(/C=C\Nc1ccc2c(c1)OCO2)c1ccccn1 | 102 | 95.1 | 98.9 | 97.2 | – | –
O=C(Nc1ccccn1)c1cc2ccccc2o1 | 82.3 | 96.6 | 99.4 | 98.8 | 90.3 | 89.6
CC(=O)c1ccc(-c2cnc3c(NC=O)cc(-c4ccccc4Oc4ccccc4)cn23)cc1 | 38.3 | 56.6 | -25.1 | 94.9 | – | –
CC1CCN(c2ccc(-c3cccs3)nn2)CC1 | 90.2 | 97.2 | 96.1 | 96.2 | – | –
O=C(Nc1nc2ccccc2[nH]1)c1ccccc1F | 97.3 | 98.3 | 98.8 | 99.2 | – | –
O=C(Nc1cccc(C(=O)O)c1)Nc1ccc2c(c1)OCO2 | 95.9 | 94.8 | 84.8 | 85.5 | – | –
C/C(=N/NC(=O)c1cc(C2CC2)[nH]n1)c1cccs1 | 92.3 | 87.2 | 95.4 | 96.2 | 70.8 | 70.8
CCc1ccc(/C=C2\SC(=S)N(CCCC(=O)Nc3cc(C)on3)C2=O)cc1 | 80 | 87.3 | 29.1 | 27.4 | – | –
O=C(CCl)Nc1ccccc1Sc1ccc(Cl)cc1 | 102 | 98.7 | 99.4 | 100 | 99.2 | 99.5
COCCn1c(C)cc(C(=O)COC(=O)c2cccc(O)c2)c1C | 89.5 | 91.3 | 98.3 | 97.1 | 86.2 | 87.7
O=C(NCCc1ccccc1F)c1ccc2c(c1)OCCO2 | 98.5 | 102 | 100 | 99.8 | 90.4 | 91
COc1ccc(-c2nc(-c3ccccn3)no2)cc1 | 99.7 | 96.8 | 99.9 | 99.4 | 96.7 | 95.7
CN1CCN(c2ccc(-c3ccc4ccccc4n3)cc2)CC1 | 99.5 | 101 | 98.1 | 98.6 | 88.5 | 84.3

SMILES | inhibition [1] [%] | inhibition [2] [%] | inhibition [3] [%] | inhibition [4] [%] | activity [5] [%] | activity [6] [%]
Cc1ccc2nc(NC(=O)c3ccccn3)sc2c1 | 99.4 | 98.6 | 94.5 | 95.5 | 94 | 93.7
Cc1cccc(/C=N/Nc2ccc3ccccc3n2)c1 | 101 | 101 | 94.2 | 96.2 | 82.4 | 78.5
O=C(CN1C(=O)c2ccccc2S1(=O)=O)c1ccc2c(c1)OCCCO2 | 98.1 | 98.8 | 99.7 | 99.4 | 95.4 | 94.1
CCOc1ccc(NC(=O)c2ccccn2)cc1 | 88.8 | 91.5 | 97.1 | 95.5 | 92.4 | 89.9
Cc1csc(NC(=O)c2ccc(N3CCCC3=O)cc2)n1 | 88.6 | 78.1 | 88.8 | 90.4 | 77.3 | 73.5
C(=NN1CCCCCC1)c1ccc2ccccc2n1 | 102 | 101 | 101 | 100 | 95.4 | 94.3
COc1cccc(NC(=O)c2nc(S(C)(=O)=O)ncc2Cl)c1 | 99.3 | 101 | 99.4 | 99.1 | 13.1 | 19.6
CC(=O)CSc1ccc(-c2nc3cc(C)c(C)cc3[nH]2)cn1 | 102 | 101 | 95.4 | 95.4 | 89.6 | 88.5
Fc1ccc(-c2nnc(NC3=NCCCCC3)o2)cc1 | 94.9 | 97.3 | 95.2 | 94 | 76 | 77.7
CC1=CC2C(C(O)CC3(C)C2CC(C)C32OCOC23COCO3)C2(C)C/C(=C\O)C(=O)C=C12 (centres undefined) | 102 | 101 | 100 | 100 | 94.3 | 98.1
Cc1csc(NC(=O)c2cn3ccccc3n2)n1 | 99 | 99.7 | 99.8 | 99.8 | 89.6 | 89.8
Cc1ccccc1OCC(O)CNC1CCC(NCC(O)COc2ccccc2C)CC1 (centres undefined) | 94.1 | 95.8 | 98.1 | 97.9 | 94.4 | 99.8
C(=NNc1ccc2ccccc2n1)c1ccccn1 | 99 | 102 | 99 | 99.3 | 82.5 | 86
Cc1cc(C(=O)CN2C(=O)c3ccccc3S2(=O)=O)c(C)n1CC1CCCO1 (centres undefined) | 102 | 99.2 | 99.2 | 89.4 | 87.9 | 89
C/C(=N\NC(=O)c1n[nH]c2c1CCC2)c1cccs1 | 98.6 | 99.7 | 96.7 | 94.4 | 80.4 | 76.2
O=C(c1ccc(Cl)cc1)N1CCCCC(Sc2nnc(-c3ccc4c(c3)OCO4)o2)C1=O (centres undefined) | 93.2 | 67.1 | 98 | 85.5 | 75.8 | 72.6
